Hits are enriched below; roughly 5.1% of the tested compounds scored in any of these assays.
S1P3 antag: antagonists of human S1P3 receptor | AID 485 | CHO S1P3 NFAT-BLA reporter, FRET fluorescence, antagonist mode | Q99500 | actives 0.27% (n = 170,000) | inhibition, % at 4.98 µM;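 active = inhibition above the plate cutoff, the mean inhibition of test wells on that plate plus 3 SD, cut at about 28% in these data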;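 also: cells challenged with S1P at its EC80 of 0.8 µM; blue over green emission ratio from cleaved BLA substrate after 4 h stimulation; 0% = S1P-stimulated wells and 100% = unstimulated DMSO-only wells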
S1P4 ag: activates the human S1P4 receptor. S1P4-expressing cell line, agonist reporter assay. activation, % at 4.98 µM. actives 0.35% (n = 220,000); in the data active = activation above about 11%;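 also: 0% = DMSO vehicle and 100% = reference agonist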
S1P4 antag: human S1P4 receptor antagonism; actives 0.26% (n = 220,000); inhibition, % at 4.98 µM; O95977; S1P4-expressing cells, antagonist mode, reporter read-out; in the data active = inhibition above about 29%;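 also: 0% = wells stimulated with agonist and 100% = vehicle wells without agonist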
KCC2 mod: modulators of human KCC2 chloride dependent transport | actives 2.2% (n = 190,000) | KCC2 cells, thallium flux FluoZin-2 fluorescence | Q9H2X9 | B-score of Tl+ flux slope (higher = more flux/activation; lower = inhibition) at 10 µM;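 active = thallium flux slope and its plate-corrected score both differing from the plate sample mean at a set confidence after two filtering rounds, in either direction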;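 also: slope of fluorescence scaled to starting intensity during 10 to 20 s after thallium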
ROMK mod: modulators of human ROMK potassium channel. Tet-inducible ROMK, thallium flux fluorescence; actives lie on both sides. P48048. actives 2% (n = 130,000). B-score at 10 µM;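 active = signal ratio slope over the read window, or its plate-corrected B-score, at least 3 SD from the plate mean, either direction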;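 also: B-score of the F/F0 ratio slope over 7 to 12 s after thallium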
Target sequence (P48048 whole entry, looked up): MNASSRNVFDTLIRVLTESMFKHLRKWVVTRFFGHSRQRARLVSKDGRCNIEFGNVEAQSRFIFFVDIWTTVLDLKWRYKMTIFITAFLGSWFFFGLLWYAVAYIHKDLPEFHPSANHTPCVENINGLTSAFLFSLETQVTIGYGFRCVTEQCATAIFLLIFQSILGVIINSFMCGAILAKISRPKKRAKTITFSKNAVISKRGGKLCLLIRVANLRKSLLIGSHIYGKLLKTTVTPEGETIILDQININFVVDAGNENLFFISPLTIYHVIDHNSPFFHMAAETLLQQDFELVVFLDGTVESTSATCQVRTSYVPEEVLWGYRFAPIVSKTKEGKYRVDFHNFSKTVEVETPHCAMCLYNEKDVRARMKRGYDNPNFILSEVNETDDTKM
RAM inhibit: blocks the yeast RAM network; S. cerevisiae dse1pr::URA3 reporter, 5-FOA growth OD615, 2 d; analog-sensitive cbk1-as2 kinase mutant strain; inhibition, % at 50 µM; actives 1.8% (n = 190,000);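 active = inhibition above a set limit, 3 SD over mean compound inhibition, cut at about 8.4% in these data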;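 also: 0% = DMSO-only wells with no growth and 100% = 10 µM 1-NA-PP1 full growth; inhibition rescues growth on 5-FOA so higher OD means more RAM inhibition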
ROMK retest: retested hit modulating human ROMK potassium channel | shares compounds with ROMK mod | ROMK thallium flux, fluorescence ratio; stronger effect = lower value | normalized thallium flux (F/F0 slope) at 10 µM | actives 54% (n = 3,000) | AID 1917;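 active = Flux at 10 µM at least 3 SD below or above vehicle control mean in one or both replicates; inconclusive = no clear call, values can overlap the other calls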
* hit, by the source's call; ? = inconclusive; / = no result shown.

SMILES	S1P3 antag	S1P4 ag	S1P4 antag	KCC2 mod	ROMK mod	RAM inhibit	ROMK retest
Cc1ccc(NC(=O)Cn2nnc3ccccc3c2=O)cc1C	-14	1	-10	/	-0.057	0	/
Cc1[nH]n(-c2cccc(Cl)c2)c(=O)c1C=NCC(C)C	-7	0	-9	-0.14	0.55	2	/
COc1cc(C(=O)Nc2nc(C)c(Cc3ccc4c(c3)OCO4)s2)cc(OC)c1OC	4	0	13	-1.3	2.6*	6	0.11*
COc1ccc(C2CC(=O)Oc3c(C(CCN4CCCC(C)C4)c4ccc(N(C)C)cc4)c(OC)cc(OC)c32)cc1 (stereo not given)	/	/	/	0.012	/	/	0.059*
Cc1cc(C)cc(-n2c(C)cc(/C=N/NC(=O)c3ccncc3)c2C)c1	15	1	1	0.74	0.73	1	/
Cc1nn(C)cc1CN(C)C(=O)c1cc(-c2ccccc2)nc2ccc(Br)cc12	-4	-1	12	-0.6	0.039	1	0.058*
O=C(Nc1ccc2oc(-c3cccnc3)nc2c1)c1cccnc1	18	2	0	0.91	-5.1*	1	0.08
CCO[C@H]1OC(C(=O)NCc2ccccc2)=C[C@@H](c2ccc(C(F)(F)F)cc2)[C@@H]1CCCO	-14	-1	14	-0.035	/	3	/
CC1=C(C#N)c2nc(N)c(C#N)c(C)c2/C1=C\c1ccc(C)cc1	/	1	-3	0.053	/	0	0.043*
Cc1cc(C(=O)NCCN2C(=O)S/C(=C\c3cccs3)C2=O)ccc1[N+](=O)[O-]	0	0	-15	-0.89	-0.028	4	/
CCC(C)(C)NC(=O)C(c1cccc(OC)c1OC)N(CCC(C)C)C(=O)CCC(=O)Nc1cc(C)on1 (stereo not given)	2	-1	-1	-0.092	-2.5*	0	0.063*
CCSc1nnc([C@H](Cc2ccccc2)NC(=O)OC(C)(C)C)o1	/	3	-12	0.63	0.26	1	/
COc1ccc(C)cc1NC(=O)c1cnc2scc(C)n2c1=O	-19	0	-13	0.067	/	3	/
OC(CNCC1CCCO1)Cn1c2ccccc2c2ccccc21 (stereo not given)	6	0	-1	0.0087	-4.1*	0	0.061*
CC(C)c1nnc(NC(=O)CCC(=O)Nc2ccc3cn[nH]c3c2)s1	1	0	-3	-0.21	/	/	/
NNC(=O)C(=O)Nc1ccc(Cl)c(Cl)c1	0	1	-2	1.1	-12*	/	0.076
COC(=O)c1cccc(NC(=O)c2nn(C(C)C)c(=O)c3ccccc23)c1	9	0	-3	/	0.59	2	/
CC1C2NC(=O)N(Cc3ccccc3)C1(C)Oc1ccccc12 (stereo not given)	-35	1	-1	-0.14	-0.1	1	/
Cc1ccc(-n2c(O)c(/C=N/NC(=O)C3COc4ccccc4O3)c3ccccc3c2=O)cc1 (stereo not given)	-13	1	-5	-1.4	-2.7*	4	0.052*
CCOC(=O)N1CCN(S(=O)(=O)c2ccc(C)c(C)c2)CC1	10	0	1	/	-0.024	0	/
CC(=O)Nc1ccc(S(=O)(=O)NCCCN2CCN(Cc3ccccc3)CC2)cc1Cl	10	-1	7	-0.99	-13*	/	0.073
O=C(N/N=C/c1ccccc1F)c1ccc(COc2ccccc2Cl)o1	5	3	-28	-3.9	/	1	/
O=C(Cn1nnc(-c2ccccc2)n1)N/N=C/c1ccco1	-9	0	-15	1.4	-12*	3	0.072
CC(C)c1ccc(NC(=O)C(c2ccccc2)N2CC(=O)Nc3ccccc32)cc1 (stereo not given)	-26	0	2	0.13	1.9*	5	0.079
CN(C(=O)COc1ccccc1C(=O)NCCc1ccccc1)c1ccccc1	1	2	-8	-0.96	0.73	-1	/
NC(=O)c1ccsc1NC(=O)COC(=O)CCOc1ccccc1	-14	0	-27	-3.5	/	/	/
CCNc1c(NCC)c(=O)c1=O	8	-1	14	-0.67	0.59	/	/
O=C(COC(=O)C1(c2ccc(F)cc2)CCCC1)N1CCc2ccccc21	-1	-1	-6	0.61	0.33	1	/
